Columns and labels:
Experiment in all cases: PBM binding z-score (relative to random genomic background probes); higher = stronger binding; sequences stand for … in GC…GCGATTGACAGCGTAGAATGAAGG
[1] = tested on: FXR:RXRa (NR concentration 270 nM, RXRa partner concentration 90 nM)
Summary of the method: (§1)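 On custom Agilent 4×180K arrays, double-stranded probes with 34-nt variable regions carried direct-repeat seeds, single-nucleotide variants, half-site ablations or random human genomic background. Ligand-free nuclear receptor dimers were applied for 1 h, and binding was read with antibodies against each partner (one per run). Binding z-scores come from regression-normalized fluorescence, with the random background probes as reference.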

[2] = tested on: LXRa:RXRa (NR concentration 270 nM, RXRa partner concentration 90 nM)
Summary of the method: as §1

[3] = tested on: LXRa homodimer (NR concentration 270 nM)
Summary of the method: as §1

[4] = tested on: LXRb:RXRa (NR concentration 270 nM, RXRa partner concentration 90 nM)
Summary of the method: as §1

[5] = tested on: LXRb homodimer (NR concentration 270 nM)
Summary of the method: as §1

[6] = tested on: PPARa:RXRa (NR concentration 270 nM, RXRa partner concentration 90 nM)
Summary of the method: as §1

[7] = tested on: PPARg:RXRa (NR concentration 180 nM, RXRa partner concentration 90 nM)
Summary of the method: as §1

[8] = tested on: PPARg:RXRa 270nM:90nM, anti-RXR (NR concentration 270 nM, RXRa partner concentration 90 nM)
Summary of the method: as §1

[9] = tested on: PPARg:RXRa 30nM:10nM, anti-RXR (NR concentration 30 nM, RXRa partner concentration 10 nM)
Summary of the method: as §1

[10] = tested on: PPARg:RXRa 90nM:30nM, anti-RXR (NR concentration 90 nM, RXRa partner concentration 30 nM)
Summary of the method: as §1

[11] = tested on: PPARg:RXRa DBDmut IVT, anti-RXR (DBD mutation: RXRa K156A/R161A, NR concentration 270 nM, RXRa partner concentration 90 nM)
Summary of the method: as §1

[12] = tested on: PPARg:RXRa IVT, anti-PPARg (NR concentration 270 nM, RXRa partner concentration 90 nM)
Summary of the method: as §1

[13] = tested on: PPARg DBDmut:RXRa IVT, anti-PPARg (DBD mutation: PPARg1 K132A/R137A, NR concentration 270 nM, RXRa partner concentration 90 nM)
Summary of the method: as §1

[14] = tested on: PPARg DBDmut IVT, anti-PPARg (DBD mutation: PPARg1 K132A/R137A, NR concentration 270 nM)
Summary of the method: as §1

[15] = tested on: PPARg homodimer (NR concentration 180 nM)
Summary of the method: as §1

[16] = tested on: PXR:RXRa (NR concentration 270 nM, RXRa partner concentration 90 nM)
Summary of the method: as §1

[17] = tested on: PXR homodimer (NR concentration 270 nM)
Summary of the method: as §1

[18] = tested on: RARa:RXR (NR concentration 270 nM, RXRa partner concentration 90 nM)
Summary of the method: as §1

[19] = tested on: RARa homodimer (NR concentration 270 nM)
Summary of the method: as §1

[20] = tested on: RARb:RXRa (NR concentration 270 nM, RXRa partner concentration 90 nM)
Summary of the method: as §1

Sequence	PBM binding z-score [1]	PBM binding z-score [2]	PBM binding z-score [3]	PBM binding z-score [4]	PBM binding z-score [5]	PBM binding z-score [6]	PBM binding z-score [7]	PBM binding z-score [8]	PBM binding z-score [9]	PBM binding z-score [10]	PBM binding z-score [11]	PBM binding z-score [12]	PBM binding z-score [13]	PBM binding z-score [14]	PBM binding z-score [15]	PBM binding z-score [16]	PBM binding z-score [17]	PBM binding z-score [18]	PBM binding z-score [19]	PBM binding z-score [20]
GCGACTGGGGTAAAGCAGGTTACCATAAGGTTGG	0.315	0.949	-0.396	0.852	-0.819	1.66	0.941	1.19	0.0678	0.64	3.33	2.74	-0.328	-0.991	-0.0118	0.651	-0.238	0.955	-0.412	0.44
TCGAGTAGGTTAGTCGGGGCATACAGCCAACATA	0.288	0.232	-0.353	0.458	-0.174	0.913	0.365	0.998	1.25	1.07	2.34	1.89	-0.401	-0.126	-0.0659	0.333	0.0501	0.379	-0.329	0.592
GCATACAGGTGAAACGCAGGTAACTCAGGGTGGC	-0.0721	0.132	-0.487	-0.143	-0.74	1.35	1.04	0.609	-0.12	0.232	3.57	1.78	-0.446	-0.192	-0.115	-0.254	-0.513	0.243	-0.373	0.744
ATCGAAAGGTCGAGGTCAGTATAGAGAAAGGGAA	5.77	4.62	1.15	4.12	1.14	5.3	4.76	5.12	2.04	4.08	0.84	3.1	1.71	1.29	3.42	4.33	1.7	4.81	2.18	5.1
CCTATTGGGCCATTCAGAGGTCATTGATCATATG	3	4.68	6.08	4.04	0.58	3.65	1.17	2.6	0.568	1.77	2.6	2.48	0.246	0.228	1.37	4.71	2.54	4.7	0.541	3.28
GCTGCTAGGTCAACTGATTGTCAGCTAAAGCTCG	4.09	2.79	-0.17	2.06	0.0753	3.54	2.73	3.13	0.683	2.12	4.92	4.51	-0.116	-0.522	0.898	1.19	-0.593	2.27	-0.584	4.25
CCTATTATTTGACCATAAGGGCAACCGAAGCTCG	1.29	0.777	1.8	1.02	1.25	0.882	0.551	0.728	0.155	0.461	0.801	1.15	0.688	1.57	3.21	0.9	2.77	1.05	4.4	1.64
GATACAGGGTCAAGGCCAGATTACGCGTATTGAT	7.02	4.53	0.129	4.07	0.268	5.77	5.99	5.29	2.36	4.09	2.74	4.03	2.24	1.3	3.72	4.43	0.645	5.48	1.59	4.65
CGTCCAAGGTCAAAGATCAGTGAAGAGATGACGG	6.99	5.44	0.528	4.2	1.25	5.75	6.08	6.43	3.08	5.64	3.3	3.88	0.698	-0.108	2.98	4.59	1.01	5.63	1.03	5.16
ATCCAAAGGTCGACGAGGTGAGTATACACCGTTT	5.35	3.7	0.198	3.13	0.235	4.5	4.29	4.16	1.4	3.03	0.48	2.51	0.787	0.209	1.99	3.05	0.52	3.62	0.92	4.07
CGTTCAAGGTCAAGGTCAGTGAAAGAGACTCGAA	8.13	5.69	1.57	5.06	1.66	6.33	6.87	6.8	3.49	5.56	4.65	5.44	0.946	1.3	3.58	5.02	1.3	5.02	1.49	5.9
ATACCAAGGTGATCGTGAGGTCGTTTATACTAAC	1.68	1.66	1.35	1.74	0.0373	1.69	0.492	0.454	-0.0827	0.159	0.676	1.12	0.496	0.607	0.889	3.27	2.05	2.19	0.982	1.51
TCCAGTTGGTCAAAGGTCACACACTCGAAATGCG	6.2	5.79	3.85	5.42	1.6	6.51	11	9.65	9.86	10.3	3.32	6.12	2.97	1.98	5.35	6.28	2.67	7.69	3.44	5.08
CCTACTGGGCCACGAAAGGTCATTTATTCAGTGA	3.85	5.32	6.04	4.6	1.31	4.47	4.58	4.66	1.87	4.02	5.5	5.64	-0.2	-0.0827	2.68	5.07	2.29	4.64	1.05	3.78
ATCTCTAGGTAAGACTCAGGTCAGTGAAGAACGC	0.852	0.72	0.909	0.721	0.721	1.03	0.296	0.86	0.135	0.413	1.9	1.67	0.483	1.13	1.65	0.724	0.764	0.911	0.98	1.62
CGTCCAAGGTCACTGCTAGGTCAGTGAAAGCATT	6.69	5.11	1.49	4.28	0.283	5.14	4.7	5.1	1.92	3.94	3.59	4.59	-0.128	0.266	3.91	4.72	1.09	5.65	0.316	5.42
CATACTGGGCCAAGGTCATTGATCAGTCAAAGCA	3.54	3.16	1.14	3.19	0.044	4.12	4.1	4.28	2.31	3.8	3.65	4.49	0.346	-0.286	2.02	3.78	2.15	4.01	0.356	3.35
CCTAGCAGGCCAGGGTCACTCTAGCATTTCGCTT	1.58	1.43	-0.629	1.71	-0.953	2.59	0.377	1.19	-0.703	-0.00564	0.274	0.7	-1.19	-1.73	0.937	2.39	-0.295	3.03	-0.305	2.52
CAAACTAGGTCAAGGTCGAAGTCGGTTTGTGCCA	4.68	3.03	0.706	2.37	-0.00931	5.05	8.77	7.1	5.52	7.19	8.51	8.63	2.92	2.06	3.02	2.71	0.704	3.14	0.902	4.47
GTAACGAGGGCAAGTTGATAGCAGAGTTTGATGG	0.832	0.576	-0.256	0.49	0.052	1.9	1.29	1.19	0.279	0.807	3.49	3.09	0.298	0.937	0.983	0.884	1.23	0.596	0.449	2.58
TCATATAGGTAATACAGGAGAAAGTCGGCATCTA	0.853	1.01	0.161	0.676	0.172	1.07	1.23	2.37	3.96	2.81	4.09	2.1	1.79	0.92	0.788	0.627	0.0379	0.706	1.13	0.369
TCATGTAGGTAAATGCTAGGTGAAAGTCCGATCT	0.737	0.46	0.144	0.503	0.151	1.33	0.723	2.1	2.88	2.6	4.15	3.44	0.811	1.12	0.796	0.502	0.512	0.568	1.39	0.378
ATCGAAAGGTCGAAGGTGAGTATGCCCACCCGAA	4.46	3.31	0.253	2.87	0.664	4.64	4.16	5.05	2.9	3.81	0.0846	2.48	0.798	0.662	1.31	3.12	-0.415	4.46	-0.229	3.83
CGTCCAAGTTCAAGGTCAGTGAAAGAGACTCGAA	4.93	4.22	1.93	3.18	0.857	4.02	2.06	2.5	0.198	1.24	0.857	1.87	0.331	-0.271	4.01	4.56	3.81	3.81	2.09	4.49
TCTAGTTTGTCAAAGGTCACACACTCGAAATGCG	6	5.79	5.08	5.68	2	6.11	8.39	8.19	7.6	8.39	2.53	4.9	1.7	3.34	4.88	5.82	1.78	6.66	2.78	4.98
ACTATAAGTTGAGACGAGGGCAACCGATAGGTTG	1.18	0.684	-0.161	0.115	-0.00417	0.691	1.01	0.487	0.313	0.578	0.251	0.388	0.373	-0.377	0.181	3.22	0.715	1.53	0.18	1.53

From the supplement of paper PMC6555819
